From PubChem BioAssay AID1159580 (chemical genetic matrix, 2015)
Screen size: about 5,500 compounds; about 2,000 (36%) were called active. Another 18% or so got no clear call; they are omitted. Rule as the data show it: active = normalized growth mostly below about 0.91 (no sharp cut-off); inconclusive = no clear call, values can overlap the other calls; inactive = mostly above about 0.92. Some of the results follow.

Experiment: chemical genetic growth profiling, strain panel (AID 1159580);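 also: tested at 20 µM; growth read once vehicle control cultures reached saturation at 30 °C; 1 = growth at the plate median or of vehicle wells; lower values mean less growth of the strain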
Conditions: S. cerevisiae deletion strains, growth OD

Measured: normalized growth

COc1c(O)cc2c(-c3ccccc3)cc(=O)oc2c1OC
inactive: locus YJR066W, strain TOR1, hits give low values 0.984 | locus YKL009W, strain mrt4, hits give low values 0.996 | locus YKL068W, hits give low values 0.985 | locus YKL085W, strain MDH1 (second series), hits give low values 0.973 | locus YKL085W, strain MDH1, hits give low values 0.973 | locus YKL160W, strain elf1, hits give low values 0.983 | locus YKL190W, strain CNB1, hits give low values 0.99 | locus YKR001C, strain vps1, hits give low values 0.946 | locus YKR026C, strain gcn3, hits give low values 1 | locus YKR091W, strain srl3, hits give low values 0.995 | locus YLL001W, strain dnm1, hits give low values 0.962 | locus YLL026W, hits give low values 1 | locus YLL041C, strain sdh2, hits give low values 0.998 | locus YLR027C, strain aat2, hits give low values 1 | locus YLR039C, strain RIC1, hits give low values 0.979 | locus YLR058C, strain SHM2, hits give low values 1.01 | locus YLR102C, strain apc9, hits give low values 0.983 | locus YLR113W, strain HOG1, hits give low values 1.03 | locus YLR221C, strain rsa3, hits give low values 1.04 | locus YLR258W, strain gsy2, hits give low values 1.01 | locus YLR262C, strain YPT6 (second series), hits give low values 0.878 | locus YLR268W, strain sec22, hits give low values 0.975 | locus YLR320W, strain mms22, hits give low values 1.02 | locus YLR330W, strain CHS5, hits give low values 0.985 | locus YLR342W, strain FKS1, hits give low values 1 | locus YLR357W, strain rsc2, hits give low values 0.95 | locus YLR370C, strain arc18, hits give low values 0.99 | locus YLR371W, strain rom2, hits give low values 0.97 | locus YLR384C, strain iki3, hits give low values 0.988 | locus YLR418C, strain cdc73, hits give low values 0.948 | locus YML016C, strain PPZ1, hits give low values 1 | locus YML032C, strain rad52, hits give low values 0.995 | locus YML120C, strain ndi1, hits give low values 0.966 | locus YML124C, strain tub3, hits give low values 0.971 | locus YMR058W, strain fet3, hits give low values 1.01 | locus YMR078C, strain ctf18, hits give low values 0.961 | locus YMR125W, strain sto1, hits give low values 0.973 | locus YMR129W, hits give low values 0.995 | locus YMR205C, strain PFK2, hits give low values 0.936 | locus YMR223W, strain ubp8, hits give low values 0.978 | locus YMR231W, strain pep5, hits give low values 0.995 | locus YMR263W, strain SAP30, hits give low values 0.989 | locus YNL067W, strain RPL9B, hits give low values 1.01 | locus YNL071W, strain lat1, hits give low values 0.993 | locus YNL128W, strain TEP1, hits give low values 1 | locus YNL153C, strain GIM3, hits give low values 1 | locus YNL183C, strain NPR1, hits give low values 0.994 | locus YNL209W, strain ssb2, hits give low values 0.991 | locus YNL233W, strain BNI4, hits give low values 1.01 | locus YNL248C, strain rpa49, hits give low values 1.03 | locus YNL250W, strain rad50, hits give low values 0.915 | locus YNL271C, strain bni1, hits give low values 0.973 | locus YNL298W, strain CLA4, hits give low values 1.01 | locus YNL307C, strain MCK1, hits give low values 0.95 | locus YNL322C, strain KRE1 (second series), hits give low values 0.982 | locus YNR049C, strain mso1, hits give low values 1.01 | locus YNR052C, strain pop2, hits give low values 0.99 | locus YOL012C, strain htz1 1.04 | locus YOL147C, strain pex11, hits give low values 0.968 | locus YOR001W, strain rrp6, hits give low values 1.02 | locus YOR061W, strain CKA2, hits give low values 1 | locus YOR069W, strain VPS5, hits give low values 0.994 | locus YOR070C, strain gyp1, hits give low values 0.999 | locus YOR080W, strain dia2, hits give low values 1.02 | locus YOR083W, strain WHI5, hits give low values 0.984 | locus YOR106W, strain vam3, hits give low values 0.967 | locus YOR136W, strain idh2, hits give low values 0.977 | locus YOR144C, strain elg1, hits give low values 0.989 | locus YOR184W, strain ser1, hits give low values 1.03 | locus YOR231W, strain MKK1, hits give low values 1.06 | locus YOR265W, strain rbl2, hits give low values 0.987 | locus YOR270C, strain vph1, hits give low values 1.01 | locus YOR290C, strain snf2, hits give low values 0.967 | locus YOR316C, strain cot1, hits give low values 0.962 | locus YPL051W, strain arl3, hits give low values 1.02 | locus YPL055C, strain LGE1, hits give low values 1.06 | locus YPL078C, strain atp4, hits give low values 0.969 | locus YPL106C, strain sse1, hits give low values 0.983 | locus YPL240C, strain hsp82, hits give low values 1 | locus YPL256C, strain CLN2, hits give low values 1.02 | locus YPR119W, strain clb2, hits give low values 0.947 | locus YPR141C, strain kar3, hits give low values 0.968 | locus YPR163C, strain tif3, hits give low values 0.98 | locus YPR167C, strain met16, hits give low values 0.968 | strain wtn01, hits give low values 0.991
active: locus YMR307W, strain GAS1, hits give low values 1.67 [resistant]
